Test results published in PubChem BioAssay (NCATS).
Results filed as inconclusive are left out. Unmarked numbers belong to inactive results. Calls come from the whole dose curve; as a rule, active = well fitted inhibition curve with a large enough effect; inconclusive = small, poorly fitted or top-dose-only effect; inactive = no such curve, though single readings can be large or run the other way.

The compounds below were run against Retinaldehyde dehydrogenase 3 (Homo sapiens) (UniProt P47895) (assay: qHTS for Inhibitors of the Aldehyde Dehydrogenase Family (ALDH1A3) Primary screen (AID 2061315;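 note: plate controls were DMSO vehicle for no effect and reference inhibitor for full effect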)). Conditions: ALDH inhibition qHTS; series mostly up to 56 µM; activity change, negative = inhibition: at the top concentration.

| SMILES | activity change, negative = inhibition |
| --- | --- |
| C/C=C/C=C/C(O)=C1\C(O)=C(C)C(=O)[C@@]2(C)OC(=O)[C@@](C)(NC(=O)/C=C/C(=O)O)[C@@H]12 | 13.2% [at 28 µM] |
| CC(=O)OC1C(=O)C2C3OCC4=C3[C@@](C)(CC[C@@H]4O)CC[C@]2(C)[C@H]1C(C)C (stereo not given in full) | 6.29% |
| C=C(C)C1CCC2(C(=O)O)CCC3(C(=O)O)C(CCC4C5(C)CCC(O)C(C)(C(=O)O)C5CCC43C)C12 (stereo not given) | 17.8% [at 28 µM] |
| C=C(C)[C@H]1CC[C@]2(C(=O)O)CC[C@]3(C)C(CCC4[C@@]5(C)CCC(=O)C(C)(C)C5CC[C@]43C)C12 (stereo not given in full) | 8.84% [at 28 µM] |
| COc1cc(CCC2=NN=C(NC(=O)c3ccc(N4C[C@@H](C)N[C@@H](C)C4)cc3)C2)cc(OC)c1 | 53.7% |
| O=C(CO)[C@@H](O)[C@H](O[C@@H]1O[C@H](CO)[C@H](O)[C@H](O)[C@H]1O)[C@H](O)CO | 5.16% |
| COc1cc(C(=O)OC(COCCC(C)C)CN2CCOCC2)cc(OC)c1OC (stereo not given) | -4.22% |
| C=C(C)[C@@H]1CC[C@]2(C)CC[C@]3(C)[C@H](CC[C@@H]4[C@@]5(C)CC[C@@H](O)C(C)(C)[C@@H]5CC[C@]43C)[C@@H]12 | 10.7% [at 28 µM] |
| CC(C)(O)c1ccc2c(c1)C(O)CC1C(C)(C(=O)O)CCCC21C (stereo not given) | -6.61% |
| CC(C)NC[C@H](O)COc1ccc(CCOCC2CC2)cc1 | -1.45% |
| C[C@@H]1C[C@H]2O[C@@]3(O[C@@H]2C(C)(C)O)C(O)[C@@]2(C)C4CCC5C(C)(C)[C@@H](O[C@H]6OC[C@H](O)[C@@H](O)[C@@H]6O)CC[C@@]56C[C@@]46CC[C@]2(C)C13 (stereo not given in full) | 12.6% [at 16.9 µM] |
| COc1ccc(/C=C/C(=O)O[C@H]2[C@@H]3C=CO[C@@H](O[C@@H]4O[C@H](CO)[C@@H](O)[C@H](O)[C@H]4O)[C@@H]3[C@@]3(CO)O[C@@H]23)cc1O | -8.24% [at 28 µM] |
| O=C(/C=C/c1ccccc1)OC[C@]12O[C@H]1[C@@H](O)[C@@H]1C=CO[C@@H](O[C@@H]3O[C@H](CO)[C@@H](O)[C@H](O)[C@H]3O)[C@@H]12 | 3.64% [at 28 µM] |
| CCOc1ncc(S(=O)(=O)N2CCN(CC)CC2)cc1-c1nc2c(CC)n(CCOC)nc2c(=O)[nH]1 | -12.3% |
| CC1CC(=O)[C@]2(O)C(C(=O)OCCc3ccc(O)cc3)=CO[C@@H](O[C@@H]3O[C@H](CO)[C@@H](O)[C@H](O)[C@H]3O)[C@H]12 (stereo not given in full) | -13.6% [at 28 µM] |
| Cc1cc(CNC(=O)c2cc(C(=O)NCc3ccc(F)c(C)c3)ncn2)ccc1F | 2.22% |
| Cc1c(C(=O)NCCCO)cnn1-c1nc(-c2cccc(C(F)(F)F)c2)cs1 | 1.23% |
| C=CC(=O)Nc1cc(-n2c(=O)ccc3cnc4ccc(-c5ccc(NS(C)(=O)=O)cc5)cc4c32)ccc1C | 11.3% |
| CC(C)C1(O)NC(=O)C(CC2(O)c3ccccc3N3C(=O)C(C)(C)NC32)n2c1nc1ccccc1c2=O (stereo not given) | 16.6% [at 28 µM] |
| CC(C)(O)/C=C/CC(C)(O)C1C(O)CC2(C)C3CCC4C(C)(C)C(=O)CCC4(C)C3CCC12C (stereo not given) | 1.41% [at 28 µM] |
| CCC(C)C(=O)O[C@H]1[C@H](O)[C@@]2(COC(C)=O)C(CC1(C)C)C1=CCC3[C@@]4(C)CC[C@H](O[C@@H]5O[C@H](C(=O)O)[C@@H](O)[C@H](O)[C@H]5O)[C@@](C)(CO)C4CC[C@@]3(C)[C@]1(C)C[C@@H]2O (stereo not given in full) | -9.4% [at 16.9 µM] |
| C=C1CCC2C(C)(C)CC(O)CC2(C)C1CCC(C)CC(=O)O (stereo not given) | 3.05% |
| C=C1CC[C@H]2[C@@](C)(CCC[C@@]2(C)C(=O)O)[C@@H]1CCC(C)CCO (stereo not given in full) | -14.4% |
| C=C(C(=O)O)C1CC(OC(=O)CC(C)CC)C2(C)CCCC(=C)C2C1 (stereo not given) | 4.29% |
| C[C@]12CCC[C@](C)(C(=O)O)C1CCC13CC(CO)C(CCC12)C3 (stereo not given in full) | -0.339% |
| C[C@@H]1O[C@@H](OC[C@H]2O[C@@H](OCc3ccccc3)[C@H](O)[C@@H](O)[C@@H]2O)[C@H](O)[C@H](O)[C@H]1O | -26.1% [at 28 µM] |
| CC(=O)c1c(C)cc(O)cc1O[C@@H]1O[C@H](CO)[C@@H](O)[C@H](O)[C@H]1O | 1.7% |
| CC1OC(OC2C(O)C(C(=O)O)OC(OC3CCC4(C)C(CCC5(C)C4C=CC4=C6CC(C)(C)CC(O)C6(C)CCC45C)C3(C)C)C2OC2OCC(O)C(O)C2O)C(O)C(O)C1O (stereo not given) | -2.44% [at 16.9 µM] |
| COc1ccc(-n2[nH]c3c(cnc4ccccc43)c2=O)cc1 | -2.36% |
| C=C1[C@@H]2CC[C@@]3(C)[C@H](c4ccoc4)OC(=O)C[C@]13O[C@H]1CC(=O)C(C)(C)[C@H](CC(=O)OC)[C@]12C | -6.85% [at 28 µM] |
